From PubChem BioAssay AID463173 (ICCB-Longwood Screening Facility, Harvard Medical School, 2010)
Screen size: about 52,000 compounds; about 4,300 (8.3%) were called active. This excerpt belongs to a sample that is enriched for actives. A number with no mark means an inactive call. Cut-off read from the data, not from the text of the source: active = survival mostly below about 52% (no sharp cut-off); inactive = mostly above about 56%.

tested on: DeltatarO mutant; assay: growth inhibition of S. aureus wild type versus tarO mutant, primary screen, teichoic acid synthesis inhibitors, RN4220, OD600 (AID 463173); settings: OD600, 18 h, active compounds read low, screened at 18.75 µg/mL (by protocol)

| Structure (SMILES) | survival |
| --- | --- |
| COc1ccc(CNC(=O)CN2C(=O)COc3ccc(S(=O)(=O)Nc4ccccc4)cc32)cc1 | 66% |
| CCc1ccccc1NC(=O)CN(c1cccc(C)c1C)S(C)(=O)=O | 54% (active) |
| Cc1cccc(CCn2c(=O)c3ccccc3n(Cc3ccccc3C)c2=O)c1 | 72% |
| Cc1cc(C(=O)Nc2c(C)nc3ccccn3c2=O)ccc1[N+](=O)[O-] | 92% |
| O=C(CSC1=Nc2ccccc2C2=NC(CCC(=O)NC3CCCCC3)C(=O)N12)Nc1cccc(Cl)c1 (stereo not given) | 112% |
| Cc1cc(C)cc(OCC(=O)N(Cc2ccco2)Cc2ccccc2Cl)c1 | 73% |
| CC(=O)Nc1nonc1-c1nnc(SCC(=O)Nc2cc(C)cc(C)c2)n1C | 52% |
| Cc1ccc(-c2noc(C3CC(=O)N(c4ccc5c(c4)OCCO5)C3)n2)cc1 (stereo not given) | 46% (active) |
| Cc1ccc(-n2nc(CO)c(C(=O)NCCc3ccccc3)n2)cc1C | 111% |
| CCOC(=O)c1cc2c(=O)n3ccccc3nc2n(CC2CCCO2)c1=NC(=O)c1ccc(OCC)cc1 (stereo not given) | 51% |
| CCc1ccc(OCC(=O)N(Cc2ccc(C)o2)C2CCS(=O)(=O)C2)cc1 (stereo not given) | 110% |
| COc1cccc(N2CC(NC(=O)c3ccc4c(c3)OCO4)CC2=O)c1 (stereo not given) | 92% |
| CCc1ccc(C(=O)CSc2nc(-c3ccccc3)nc3c2CCCC3)cc1 | 60% |
| CCOc1ccc(/C=C/C(=O)Nc2sc3c(c2C(=O)OC)CCCC3)cc1 | 110% |
| COc1ccccc1N1CCN(c2cc(C)nc3nc(-c4ccc(C)cc4)nn23)CC1 | 40% (active) |
| CCc1ccc(NC(=O)CSc2ccccn2)cc1 | 89% |
| Cc1ccccc1NC(=O)c1c(C)oc2ccc(O)c(CN3CCCCCC3)c12 | 107% |
| COC(=O)c1cc(-c2ccc(Cl)cc2)c2c(=O)[nH]c(=O)n(C)c2n1 | 92% |
| Cc1cccc(NC(=O)Cn2c(=O)oc3cc(S(=O)(=O)NC4CCCC4)ccc32)c1 | 82% |
| COc1cccc(NC(=O)c2c(C)nn(-c3cccc(C)c3)c2-n2cccc2)c1 | 8% (active) |
| COc1ccc(-c2nn3c(-c4ccc(OC)cc4)nnc3c3ccccc23)cc1 | 102% |
| COc1cccc(NC(=O)c2oc3ccccc3c2NC(=O)c2ccc(C(F)(F)F)cc2)c1 | 60% |
| Cc1ccc(CCNC(=O)c2c(C)nn(-c3ccc(F)cc3)c2-n2cccc2)cc1 | 67% |
| O=c1oc2ccccc2n1CCCOc1ccccc1Cl | 3% (active) |
| O=C(Nc1ccc(F)c(F)c1)c1nc2ncccn2n1 | 82% |
